Test results from PubChem BioAssay (NCI).
About 83,000 compounds went through this panel and 20% of them were active in at least one assay; those are over-represented in the sample as a whole.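 Step 1: grow cells in 96-well plates. Step 2: add test compound at a single concentration. Step 3: incubate 48 h. Step 4: record percent growth.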 The source made the active and inactive calls. How the source made its calls: active means growth percent below 10; inactive means the rest.

Tests used:
Assay in all cases: NCI-60 one-dose screen, 48 h (100 = growth as untreated, 0 = no growth, -100 = all killed)
Details in all cases: 10 µM unless noted
T-47D breast = tested on: T-47D breast
MDA-MB-435 melanoma = tested on: MDA-MB-435 melanoma
SW-620 colon = tested on: SW-620 colon
MCF7 breast = tested on: MCF7 breast
HCT-116 colon = tested on: HCT-116 colon
HCC-2998 colon = tested on: HCC-2998 colon
KM12 colon = tested on: KM12 colon

Measured: growth

CCOC(=O)C(C(C)=O)c1nc2sc3cc(Cl)c(Cl)cc3n2c(=O)c1C#N (configuration not stated)
inactive: T-47D breast 78% | MDA-MB-435 melanoma 106% | SW-620 colon 116% | MCF7 breast 65.4% | HCT-116 colon 101% | HCC-2998 colon 106% | KM12 colon 98.6%

CCN(CC)c1ccc(/C=C/C=C2\NC(=O)NC2=O)cc1
inactive: T-47D breast 31.9% | SW-620 colon 31.2% | MCF7 breast 20.4% | HCT-116 colon 10.1% | HCC-2998 colon 37.2%
active: MDA-MB-435 melanoma -5.48%

O=C(Nc1cc(F)cc2cccnc12)c1cnc(N2CCNCC2)cn1
inactive: T-47D breast 18% | MDA-MB-435 melanoma 77.3% | SW-620 colon 40.9% | MCF7 breast 10.2% | HCT-116 colon 11% | HCC-2998 colon 85.6% | KM12 colon 81.2%

Nc1nc(Nc2ccccc2)c2ncn(Cc3ccc4c(c3)OCO4)c2n1
active: MDA-MB-435 melanoma -23.4%
inactive: T-47D breast 33.8% | SW-620 colon 23.1% | MCF7 breast 21.3% | HCT-116 colon 35.2% | HCC-2998 colon 71% | KM12 colon 26.2%

CC1(C)C(=O)/C(=C\c2ccco2)C[C@]2(C)[C@H]3CC=C4[C@@H]5C[C@](C)(C(=O)O)CC[C@]5(C)CC[C@@]4(C)[C@]3(C)CC[C@@H]12
active: T-47D breast -8.17% [100 µM] | MDA-MB-435 melanoma -75.1% [100 µM] | SW-620 colon -63.6% [100 µM] | MCF7 breast -43.1% [100 µM] | HCT-116 colon -67% [100 µM] | HCC-2998 colon -90.1% [100 µM] | KM12 colon -77.5% [100 µM]

Cc1ccc(Oc2c(/C=N/NC(=O)Cn3c(=O)sc4ccccc43)c(C)nn2-c2ccccc2)cc1
inactive: T-47D breast 20.4% | MDA-MB-435 melanoma 61.7% | SW-620 colon 68.4% | MCF7 breast 31.1% | HCT-116 colon 37% | HCC-2998 colon 69.2% | KM12 colon 49.3%

CCc1ccc(-c2ccc(COc3ccc(CC4SC(=O)NC4=O)cc3)cc2)cc1 (configuration not stated)
inactive: T-47D breast 41% | MDA-MB-435 melanoma 57.9% | SW-620 colon 80.7% | MCF7 breast 59.1% | HCT-116 colon 51% | HCC-2998 colon 89.6% | KM12 colon 64%

CCCN1CC(c2ccc(OC)c(OC)c2)=C(c2cn(C(=O)OCC)c3ccccc23)C1=O
inactive: T-47D breast 36.5% | SW-620 colon 31.5% | MCF7 breast 20.4% | HCT-116 colon 21% | HCC-2998 colon 78.3% | KM12 colon 32.3%
active: MDA-MB-435 melanoma -10.5%

O=C(Nc1cccc(F)c1)c1cc(=O)[nH]c2cc(Br)ccc12
active: MDA-MB-435 melanoma -21.8%
inactive: T-47D breast 48.1% | SW-620 colon 27.7% | MCF7 breast 17.6% | HCT-116 colon 19.1% | HCC-2998 colon 65% | KM12 colon 21.5%

COc1ccc(NC(=S)NNc2ccc(-c3ccc(OC)c(OC)c3)nn2)cc1
inactive: T-47D breast 96.4% | MDA-MB-435 melanoma 107% | SW-620 colon 102% | MCF7 breast 96.5% | HCT-116 colon 102% | HCC-2998 colon 109% | KM12 colon 104%

COc1cc(C(=O)/C=C/c2c(-c3ccc(F)cc3)nc3sccn23)cc(OC)c1OC
inactive: T-47D breast 19.8% | SW-620 colon 13.7% | HCT-116 colon 23.3% | HCC-2998 colon 73.1%
active: MDA-MB-435 melanoma -72.7% | MCF7 breast -8.44% | KM12 colon -12.1%

C=C(C)[C@@H]1CC[C@]2(C(=O)NCCCN)CC[C@]3(C)[C@H](CC[C@@H]4[C@@]5(C)CC[C@H](O)C(C)(C)[C@@H]5CC[C@]43C)[C@@H]12
active: T-47D breast -12.8% [100 µM] | MDA-MB-435 melanoma -32.4% [100 µM] | SW-620 colon -36.2% [100 µM] | MCF7 breast -8.46% [100 µM] | HCT-116 colon 1.97% [100 µM] | HCC-2998 colon -23.4% [100 µM] | KM12 colon -25.3% [100 µM]

CC1(C(=O)O)CCC(N)(C(=O)O)C1(C)C (configuration not stated)
inactive: T-47D breast 98.4% | MDA-MB-435 melanoma 115% | SW-620 colon 108% | MCF7 breast 99.5% | HCT-116 colon 110% | HCC-2998 colon 120% | KM12 colon 111%

CCOc1cc(/C=N\NC(=O)N/N=C/c2ccc(O)c(OCC)c2)ccc1O
active: MDA-MB-435 melanoma -14.6%
inactive: T-47D breast 29.5% | SW-620 colon 20.9% | MCF7 breast 17.4% | HCT-116 colon 24.8% | HCC-2998 colon 41% | KM12 colon 21.2%

Oc1c(CNCCNCc2cc(Cl)cc(Cc3ccccc3)c2O)cc(Cl)cc1Cc1ccccc1
inactive: T-47D breast 26.1% | MDA-MB-435 melanoma 22.8% | SW-620 colon 29.6% | MCF7 breast 17.4% | HCT-116 colon 18.6% | HCC-2998 colon 20.2% | KM12 colon 20.5%

Brc1ccc2c(c1)CN(C1CCCCC1)CO2
inactive: T-47D breast 96.2% | MDA-MB-435 melanoma 103% | SW-620 colon 100% | MCF7 breast 106% | HCT-116 colon 108% | HCC-2998 colon 102% | KM12 colon 100%

COc1cc(NCc2ccccc2O)c2ncccc2c1
inactive: T-47D breast 90.4% | MDA-MB-435 melanoma 103% | SW-620 colon 102% | MCF7 breast 95.2% | HCT-116 colon 64% | HCC-2998 colon 108%

CCCCC(CCCCCC(CCCC)C1NC(C)Cc2cc(OC)c(OC)cc21)C1NC(C)Cc2cc(OC)c(OC)cc21 (configuration not stated)
active: T-47D breast -76.8% | MDA-MB-435 melanoma -73.4% | SW-620 colon -80.8% | MCF7 breast -95.1% | HCT-116 colon -97.5% | HCC-2998 colon -97.3% | KM12 colon -94.7%

CC(=O)CC(=O)SC1=NCCS1
inactive: T-47D breast 104% | MDA-MB-435 melanoma 106% | SW-620 colon 97.7% | MCF7 breast 108% | HCT-116 colon 116% | HCC-2998 colon 112% | KM12 colon 102%

COc1cc(/C=C/C(=O)/C=C/c2ccc(-n3ccnc3)cc2)ccc1O
inactive: T-47D breast 58% | HCT-116 colon 97.5% | HCC-2998 colon 42.7%
active: MDA-MB-435 melanoma -9.19% | SW-620 colon 8.7% | MCF7 breast 6.22% | KM12 colon -42.4%

CSc1nc2sc3cc(Cl)c(Cl)cc3n2c(=N)c1C#N
inactive: T-47D breast 89.4% | MDA-MB-435 melanoma 97.7% | SW-620 colon 98.1% | MCF7 breast 60.5% | HCT-116 colon 100% | HCC-2998 colon 106% | KM12 colon 98.9%

CCCOc1ccc(-c2nc(-c3ccc(N)cc3)cs2)cc1
inactive: T-47D breast 84.9% | MDA-MB-435 melanoma 107% | SW-620 colon 113% | MCF7 breast 86% | HCT-116 colon 95.5% | HCC-2998 colon 114%

O=C(CCCSc1nc(-c2ccccc2)cc(-c2ccccc2)n1)NO
active: T-47D breast -2.43% | MCF7 breast 9.38% | HCT-116 colon 9.52%
inactive: MDA-MB-435 melanoma 12.3% | SW-620 colon 16% | HCC-2998 colon 17.7% | KM12 colon 14.4%

C[C@@H](NC(=O)[C@@H](CC(=O)N1CCC(N2CCCCC2)CC1)N1C(=O)[C@@H](N2C(=O)OC[C@@H]2c2ccccc2)[C@H]1/C=C/c1cccc(Cl)c1)c1ccccc1
inactive: T-47D breast 29.9% | SW-620 colon 66.3% | MCF7 breast 20.8% | HCT-116 colon 53.7% | HCC-2998 colon 28.5% | KM12 colon 71.3%
active: MDA-MB-435 melanoma 1.09%

C#CCOc1ccc(C2=NN(CC3CC3)C3N=C(Cl)c4ncn(CC5CC5)c4N23)cc1OCC#C (configuration not stated)
inactive: T-47D breast 28.2% | MDA-MB-435 melanoma 80.8% | SW-620 colon 91.8% | MCF7 breast 78.8% | HCT-116 colon 80.5% | HCC-2998 colon 119% | KM12 colon 46.6%

O=C(NCCCNC(=O)OCc1ccc2c(Br)cc(Br)c(O)c2n1)OCc1ccc2c(Br)cc(Br)c(O)c2n1
active: T-47D breast -58.2% | MDA-MB-435 melanoma -71.2% | SW-620 colon -44.7% | MCF7 breast -28.1% | HCT-116 colon -66% | HCC-2998 colon -42.5% | KM12 colon 7.57%

Cc1ccc(S(=O)(=O)N/N=C2\CC3CCC2(C)C3(C)C)cc1 (configuration not stated)
inactive: T-47D breast 105% | MDA-MB-435 melanoma 103% | SW-620 colon 99.3% | MCF7 breast 90.3% | HCT-116 colon 104% | HCC-2998 colon 748% | KM12 colon 95.4%

Cc1ccc2c(c1)/C(=N\N=C/c1cn(C(C)C)c3ccccc13)C(=O)N2
inactive: T-47D breast 24.9% | MDA-MB-435 melanoma 18.8% | SW-620 colon 46.4% | HCT-116 colon 28.1% | HCC-2998 colon 49.4% | KM12 colon 73.7%
active: MCF7 breast 8.52%

Cc1ccc(N)c(O)c1
inactive: T-47D breast 94.1% | MDA-MB-435 melanoma 102% | SW-620 colon 92.2% | MCF7 breast 83.5% | HCT-116 colon 85.2% | KM12 colon 99.5%
active: HCC-2998 colon -4.78%

CSc1nc(N)c(N=Nc2ccc(S(=O)(=O)Nc3nnc(C)s3)cc2)c(=O)[nH]1
inactive: T-47D breast 112% | MDA-MB-435 melanoma 128% | SW-620 colon 93.4% | MCF7 breast 100% | HCT-116 colon 109% | HCC-2998 colon 117% | KM12 colon 98.6%

COc1ccc(-c2cc(-c3ccccc3)nc(SCCCCCC(=O)NO)n2)cc1
inactive: T-47D breast 22.7% | MDA-MB-435 melanoma 37.5% | SW-620 colon 29.7% | MCF7 breast 49.8% | HCT-116 colon 21.6% | HCC-2998 colon 78.8% | KM12 colon 70.8%

CN(C)C(=S)Sc1ccc([N+](=O)[O-])cc1[N+](=O)[O-]
active: T-47D breast -34.7% | SW-620 colon -63.1% | MCF7 breast 0.536% | HCT-116 colon -54.4%
inactive: MDA-MB-435 melanoma 44.4% | HCC-2998 colon 88.9% | KM12 colon 49.1%

OC(c1ccc(Cl)cc1)(c1ccc(Cl)cc1)C(O)(c1ccc(Cl)cc1)c1ccc(Cl)cc1
active: HCT-116 colon 7.19%
inactive: T-47D breast 32.9% | MDA-MB-435 melanoma 29.3% | SW-620 colon 44.4% | MCF7 breast 49.7% | HCC-2998 colon 48.6% | KM12 colon 24.2%

O=C(CSc1nccc(Nc2ccc(S(=O)(=O)Nc3ccccn3)cc2)n1)c1ccc(Cl)cc1
inactive: T-47D breast 50.6% | MDA-MB-435 melanoma 118% | SW-620 colon 105% | MCF7 breast 91.4% | HCT-116 colon 92.2% | HCC-2998 colon 106% | KM12 colon 97.6%

CC(=O)O.CC(=O)O.O.[Fe]
inactive: T-47D breast 97.7% | MDA-MB-435 melanoma 128% | SW-620 colon 98.3% | MCF7 breast 111% | HCT-116 colon 108% | HCC-2998 colon 115% | KM12 colon 104%
